Common to all, as to experiment: DAPPL (digital affinity profiling via proximity ligation, sequencing); 10 mM Tris-HCl pH 7.5, 50 mM NaCl, 1 mM DTT, 4% glycerol, room temperature, 30 min; GST-TFs on glutathione beads, 16-mer random dsDNA library, 0.1% formaldehyde crosslink after washing; high values mean tight binding
Experiment [1] deals with T1, FLI1 (Homo sapiens, UniProt Q01543 1-452).
T1 sequence: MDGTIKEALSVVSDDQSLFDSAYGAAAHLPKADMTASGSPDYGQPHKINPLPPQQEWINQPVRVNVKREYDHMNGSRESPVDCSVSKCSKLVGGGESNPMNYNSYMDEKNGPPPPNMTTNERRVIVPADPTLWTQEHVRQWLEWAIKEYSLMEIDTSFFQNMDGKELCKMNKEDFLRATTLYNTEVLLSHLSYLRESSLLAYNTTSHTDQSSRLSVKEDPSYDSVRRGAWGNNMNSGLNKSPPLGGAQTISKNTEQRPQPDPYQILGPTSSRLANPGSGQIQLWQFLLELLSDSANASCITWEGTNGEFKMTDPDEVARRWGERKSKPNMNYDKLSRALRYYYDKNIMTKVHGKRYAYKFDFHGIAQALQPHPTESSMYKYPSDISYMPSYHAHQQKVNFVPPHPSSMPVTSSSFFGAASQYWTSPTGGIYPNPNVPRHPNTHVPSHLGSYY
The following applies: protein: recombinant; tags: N-terminal GST; dsDNA, one strand shown. Summed up:
(§1)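 The binding signal reported is, for every hexamer, its read frequency for a factor over its read frequency for the tag-only sample. Reads came from pools of yeast-expressed, GST-fused human transcription factors on glutathione beads, barcoded with DNA and mixed with that sample, which were incubated with 200 nmole of a random double-stranded 16-mer DNA library in Tris/NaCl/DTT/glycerol buffer at room temperature for 30 min. After washing, the pools were crosslinked with 0.1% formaldehyde, proximity-ligated with BsaI/T4 ligase for 1 h at 37 °C, PCR-amplified and sequenced on an Illumina NextSeq500.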

In experiment [2] the target is T2, ERG (Homo sapiens, UniProt P11308 1-479).
T2 sequence: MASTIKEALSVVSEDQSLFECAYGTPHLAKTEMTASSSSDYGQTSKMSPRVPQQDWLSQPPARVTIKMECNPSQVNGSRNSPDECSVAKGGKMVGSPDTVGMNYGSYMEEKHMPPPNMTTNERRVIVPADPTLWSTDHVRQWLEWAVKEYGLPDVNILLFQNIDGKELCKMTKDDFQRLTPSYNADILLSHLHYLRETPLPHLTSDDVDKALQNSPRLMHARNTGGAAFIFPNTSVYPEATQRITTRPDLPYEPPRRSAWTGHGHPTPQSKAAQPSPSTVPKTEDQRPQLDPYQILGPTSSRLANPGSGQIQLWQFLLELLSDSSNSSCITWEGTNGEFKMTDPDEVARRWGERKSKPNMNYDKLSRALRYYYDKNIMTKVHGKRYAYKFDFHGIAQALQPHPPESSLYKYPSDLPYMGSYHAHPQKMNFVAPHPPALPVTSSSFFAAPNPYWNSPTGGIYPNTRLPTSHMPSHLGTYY
The following applies: protein: recombinant; tags: N-terminal GST; dsDNA, one strand shown. In outline: as §1

The target of experiment [3] is ELF1 (Homo sapiens, UniProt P32519 1-619). The following applies: protein: recombinant; tags: N-terminal GST; dsDNA, one strand shown. In outline: as §1
Experiment [4] deals with T3, EHF (Homo sapiens, UniProt Q9NZC4 1-300).
T3 sequence: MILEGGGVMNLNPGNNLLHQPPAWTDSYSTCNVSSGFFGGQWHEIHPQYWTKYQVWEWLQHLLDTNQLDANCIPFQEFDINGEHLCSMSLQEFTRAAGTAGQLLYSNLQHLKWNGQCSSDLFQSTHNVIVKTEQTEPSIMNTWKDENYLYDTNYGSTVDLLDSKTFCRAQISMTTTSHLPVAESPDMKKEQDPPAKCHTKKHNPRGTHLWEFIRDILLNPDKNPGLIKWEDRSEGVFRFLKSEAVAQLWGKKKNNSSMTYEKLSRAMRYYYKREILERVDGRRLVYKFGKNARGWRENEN
The following applies: protein: recombinant; tags: N-terminal GST; dsDNA, one strand shown. Summed up:
as §1

In experiment [5] the target is SPI1 (Homo sapiens, UniProt P17947 1-270). The following applies: protein: recombinant; tags: N-terminal GST; dsDNA, one strand shown. In outline: as §1
In experiment [6] the target is SPIB (Homo sapiens, UniProt Q01892 1-262). The following applies: protein: recombinant; tags: N-terminal GST; dsDNA, one strand shown. Summed up: as §1
In experiment [7] the target is T4, FEV (Homo sapiens, UniProt Q99581 1-238).
T4 sequence: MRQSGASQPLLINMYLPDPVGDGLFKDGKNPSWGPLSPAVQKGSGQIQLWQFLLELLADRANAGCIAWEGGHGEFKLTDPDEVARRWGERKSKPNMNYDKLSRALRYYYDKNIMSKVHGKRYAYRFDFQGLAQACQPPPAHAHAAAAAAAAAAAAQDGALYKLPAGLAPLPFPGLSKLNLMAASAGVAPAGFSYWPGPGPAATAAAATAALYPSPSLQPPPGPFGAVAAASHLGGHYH
The following applies: protein: recombinant; tags: N-terminal GST; dsDNA, one strand shown. Summed up:
as §1

Experiment [8] deals with ETV5 (Homo sapiens, UniProt P41161 1-510). The following applies: protein: recombinant; tags: N-terminal GST; dsDNA, one strand shown. Summed up:
as §1

Experiment [9] concerns the target HSF1 (Homo sapiens, UniProt Q00613 1-529). The following applies: protein: recombinant; tags: N-terminal GST; chain copies: 3; dsDNA, one strand shown. In outline: as §1
Experiment [10] concerns the target T5, SPIC (Homo sapiens, UniProt Q8N5J4 1-248).
T5 sequence: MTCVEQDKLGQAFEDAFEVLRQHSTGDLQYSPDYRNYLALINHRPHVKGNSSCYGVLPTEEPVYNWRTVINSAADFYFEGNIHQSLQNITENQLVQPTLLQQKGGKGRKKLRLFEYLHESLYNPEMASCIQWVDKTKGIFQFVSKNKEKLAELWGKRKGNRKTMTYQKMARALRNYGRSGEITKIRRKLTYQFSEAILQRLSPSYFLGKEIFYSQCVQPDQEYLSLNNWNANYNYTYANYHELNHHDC
The following applies: protein: recombinant; tags: N-terminal GST; dsDNA, one strand shown. Summed up: as §1

For experiment [11], the target named is ELF4 (Homo sapiens, UniProt Q99607 1-663). The following applies: protein: recombinant; tags: N-terminal GST; dsDNA, one strand shown. In outline: as §1
For experiment [12], the target named is T6, ELK4 (Homo sapiens, UniProt P28324-2 1-405).
T6 sequence: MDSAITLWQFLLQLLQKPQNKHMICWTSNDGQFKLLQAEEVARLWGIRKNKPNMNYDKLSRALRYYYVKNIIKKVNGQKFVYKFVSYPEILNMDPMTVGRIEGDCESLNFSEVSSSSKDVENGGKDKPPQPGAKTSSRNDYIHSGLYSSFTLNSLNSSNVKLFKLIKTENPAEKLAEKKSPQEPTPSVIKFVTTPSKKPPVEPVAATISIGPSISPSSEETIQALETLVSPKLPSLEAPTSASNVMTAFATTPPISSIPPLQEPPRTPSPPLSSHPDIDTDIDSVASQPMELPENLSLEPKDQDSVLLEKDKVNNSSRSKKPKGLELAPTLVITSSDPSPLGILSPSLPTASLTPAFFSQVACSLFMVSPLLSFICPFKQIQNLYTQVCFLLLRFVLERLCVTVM
The following applies: protein: recombinant; tags: N-terminal GST; dsDNA, one strand shown. In outline:
as §1

Experiment [13] concerns the target T7, ETV2 (Homo sapiens, UniProt O00321 1-342).
T7 sequence: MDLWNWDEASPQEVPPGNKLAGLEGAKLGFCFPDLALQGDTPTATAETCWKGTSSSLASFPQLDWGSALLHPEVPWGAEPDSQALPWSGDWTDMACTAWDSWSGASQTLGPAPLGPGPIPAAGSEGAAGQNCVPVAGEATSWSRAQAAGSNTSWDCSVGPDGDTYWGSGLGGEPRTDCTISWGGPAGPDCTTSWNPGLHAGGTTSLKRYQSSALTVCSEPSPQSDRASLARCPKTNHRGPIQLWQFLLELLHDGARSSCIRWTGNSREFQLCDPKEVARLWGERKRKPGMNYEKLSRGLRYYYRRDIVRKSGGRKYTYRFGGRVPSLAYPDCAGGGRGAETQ
The following applies: protein: recombinant; tags: N-terminal GST; dsDNA, one strand shown. Summed up:
as §1

The target of experiment [14] is CRX (Homo sapiens, UniProt O43186 1-299). The following applies: protein: recombinant; tags: N-terminal GST; dsDNA, one strand shown. In outline:
as §1

Experiment [15] deals with ETV1 (Homo sapiens, UniProt P50549 1-477). The following applies: protein: recombinant; tags: N-terminal GST; dsDNA, one strand shown. Summed up: as §1
Chain of ETV1 (P50549 whole entry): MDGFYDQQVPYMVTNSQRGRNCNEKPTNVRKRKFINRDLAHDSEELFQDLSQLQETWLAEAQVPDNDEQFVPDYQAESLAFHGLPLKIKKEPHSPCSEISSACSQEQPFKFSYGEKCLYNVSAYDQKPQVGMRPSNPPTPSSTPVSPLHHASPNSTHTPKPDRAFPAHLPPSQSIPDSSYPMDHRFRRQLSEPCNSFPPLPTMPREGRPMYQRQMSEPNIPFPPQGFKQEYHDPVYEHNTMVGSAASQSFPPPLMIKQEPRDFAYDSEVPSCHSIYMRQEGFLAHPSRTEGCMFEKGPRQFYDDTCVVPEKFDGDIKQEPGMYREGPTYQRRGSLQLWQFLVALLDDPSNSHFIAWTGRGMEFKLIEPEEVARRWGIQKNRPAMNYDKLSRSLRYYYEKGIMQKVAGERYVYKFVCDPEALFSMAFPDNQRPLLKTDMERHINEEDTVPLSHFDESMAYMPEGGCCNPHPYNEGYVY

Chain of ELF1 (P32519 whole entry): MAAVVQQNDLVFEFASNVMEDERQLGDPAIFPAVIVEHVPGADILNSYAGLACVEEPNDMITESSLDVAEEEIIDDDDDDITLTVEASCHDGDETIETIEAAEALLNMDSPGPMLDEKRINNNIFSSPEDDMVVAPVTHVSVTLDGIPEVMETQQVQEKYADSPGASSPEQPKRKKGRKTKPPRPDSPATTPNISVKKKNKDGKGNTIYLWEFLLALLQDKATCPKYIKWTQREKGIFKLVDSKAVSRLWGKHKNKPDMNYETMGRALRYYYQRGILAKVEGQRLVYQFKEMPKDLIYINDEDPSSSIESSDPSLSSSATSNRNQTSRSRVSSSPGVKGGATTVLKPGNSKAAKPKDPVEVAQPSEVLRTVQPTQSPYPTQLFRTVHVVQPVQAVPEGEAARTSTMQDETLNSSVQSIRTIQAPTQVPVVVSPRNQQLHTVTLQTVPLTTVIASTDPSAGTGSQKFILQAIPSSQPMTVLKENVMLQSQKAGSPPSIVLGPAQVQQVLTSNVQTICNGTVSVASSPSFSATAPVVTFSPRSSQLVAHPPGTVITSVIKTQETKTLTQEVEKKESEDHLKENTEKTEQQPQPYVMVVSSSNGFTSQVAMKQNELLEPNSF
Chain of SPIB (Q01892 whole entry): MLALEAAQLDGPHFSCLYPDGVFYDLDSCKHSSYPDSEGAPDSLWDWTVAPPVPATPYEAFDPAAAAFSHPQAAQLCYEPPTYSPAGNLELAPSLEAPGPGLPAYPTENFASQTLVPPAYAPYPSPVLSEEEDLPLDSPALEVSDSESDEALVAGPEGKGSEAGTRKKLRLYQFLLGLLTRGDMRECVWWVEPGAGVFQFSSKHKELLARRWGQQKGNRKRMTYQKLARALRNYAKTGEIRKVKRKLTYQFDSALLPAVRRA
Chain of CRX (O43186 whole entry): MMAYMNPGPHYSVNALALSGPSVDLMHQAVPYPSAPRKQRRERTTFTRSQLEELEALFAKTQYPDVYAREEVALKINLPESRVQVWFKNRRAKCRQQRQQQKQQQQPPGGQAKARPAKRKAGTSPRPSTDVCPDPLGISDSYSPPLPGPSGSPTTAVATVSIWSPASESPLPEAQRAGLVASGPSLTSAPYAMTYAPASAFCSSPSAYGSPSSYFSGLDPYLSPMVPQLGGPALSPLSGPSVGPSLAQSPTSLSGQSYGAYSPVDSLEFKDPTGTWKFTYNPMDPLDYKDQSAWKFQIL
Chain of HSF1 (Q00613 whole entry): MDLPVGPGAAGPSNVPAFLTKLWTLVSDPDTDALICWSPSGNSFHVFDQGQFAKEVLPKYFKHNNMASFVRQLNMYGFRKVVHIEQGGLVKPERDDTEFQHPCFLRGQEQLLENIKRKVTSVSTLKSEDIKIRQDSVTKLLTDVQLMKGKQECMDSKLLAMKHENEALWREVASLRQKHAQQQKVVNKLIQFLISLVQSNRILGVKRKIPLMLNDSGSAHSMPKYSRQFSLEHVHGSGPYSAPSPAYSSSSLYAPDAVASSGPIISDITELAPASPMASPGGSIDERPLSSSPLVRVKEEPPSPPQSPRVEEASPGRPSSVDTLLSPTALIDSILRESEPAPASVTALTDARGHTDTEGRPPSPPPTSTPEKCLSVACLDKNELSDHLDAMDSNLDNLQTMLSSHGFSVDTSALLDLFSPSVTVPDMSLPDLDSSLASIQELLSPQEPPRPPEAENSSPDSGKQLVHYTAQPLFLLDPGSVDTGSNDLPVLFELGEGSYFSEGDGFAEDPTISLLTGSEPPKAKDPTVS
Chain of ELF4 (Q99607 whole entry): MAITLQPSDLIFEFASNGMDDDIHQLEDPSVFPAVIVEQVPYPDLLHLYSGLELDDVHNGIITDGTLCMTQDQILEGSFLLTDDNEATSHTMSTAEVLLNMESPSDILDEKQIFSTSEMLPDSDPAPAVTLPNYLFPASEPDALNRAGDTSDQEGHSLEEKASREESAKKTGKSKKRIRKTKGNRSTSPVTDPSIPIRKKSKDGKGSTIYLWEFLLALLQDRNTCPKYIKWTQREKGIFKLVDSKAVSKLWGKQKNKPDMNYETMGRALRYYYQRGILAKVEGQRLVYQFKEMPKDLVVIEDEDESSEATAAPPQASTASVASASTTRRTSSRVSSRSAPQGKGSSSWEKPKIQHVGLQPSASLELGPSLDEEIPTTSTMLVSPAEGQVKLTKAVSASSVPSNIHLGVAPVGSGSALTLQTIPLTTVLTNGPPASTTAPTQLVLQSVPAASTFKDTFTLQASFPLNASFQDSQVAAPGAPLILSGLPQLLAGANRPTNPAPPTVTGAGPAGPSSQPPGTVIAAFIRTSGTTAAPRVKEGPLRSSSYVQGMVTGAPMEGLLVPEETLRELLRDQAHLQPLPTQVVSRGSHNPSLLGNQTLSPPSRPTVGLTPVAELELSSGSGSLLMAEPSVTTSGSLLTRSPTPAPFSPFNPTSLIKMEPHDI
Chain of ETV5 (P41161 whole entry): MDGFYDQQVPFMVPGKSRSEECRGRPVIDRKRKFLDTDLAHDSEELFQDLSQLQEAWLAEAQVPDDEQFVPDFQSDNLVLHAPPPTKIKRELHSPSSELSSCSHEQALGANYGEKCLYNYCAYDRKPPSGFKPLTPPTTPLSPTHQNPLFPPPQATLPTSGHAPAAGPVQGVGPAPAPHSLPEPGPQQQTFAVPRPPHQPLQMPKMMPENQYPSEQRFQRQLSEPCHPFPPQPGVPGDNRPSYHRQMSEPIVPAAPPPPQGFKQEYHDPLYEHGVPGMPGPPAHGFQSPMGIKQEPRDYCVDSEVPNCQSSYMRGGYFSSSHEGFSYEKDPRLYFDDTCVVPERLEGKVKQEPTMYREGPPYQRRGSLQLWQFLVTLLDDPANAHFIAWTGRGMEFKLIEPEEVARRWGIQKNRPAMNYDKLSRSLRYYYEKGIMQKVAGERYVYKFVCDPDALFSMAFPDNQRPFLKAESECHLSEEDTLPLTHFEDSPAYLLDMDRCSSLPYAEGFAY

As to CGAAAT, the binding signal in experiment [1] is 1.05 fold enrichment (6-mer frequency, TF over GST control); in [2] it was 1.02 fold enrichment (6-mer frequency, TF over GST control); in experiment [3] it was 1.01 fold enrichment (6-mer frequency, TF over GST control); in [4] it was 1.07 fold enrichment (6-mer frequency, TF over GST control); in experiment [5] it was 1.09 fold enrichment (6-mer frequency, TF over GST control); in experiment [6], 1.07 fold enrichment (6-mer frequency, TF over GST control). For the same sequence, the binding signal was 1 fold enrichment (6-mer frequency, TF over GST control) in experiment [7]; 1 fold enrichment (6-mer frequency, TF over GST control) in experiment [8]; 1.4 fold enrichment (6-mer frequency, TF over GST control) in experiment [9]; 1.01 fold enrichment (6-mer frequency, TF over GST control) in experiment [10]; 1.01 fold enrichment (6-mer frequency, TF over GST control) in experiment [11]; 1.18 fold enrichment (6-mer frequency, TF over GST control) in [12]. For the same sequence, the binding signal in experiment [13] was 1.06 fold enrichment (6-mer frequency, TF over GST control); in [14], 1.07 fold enrichment (6-mer frequency, TF over GST control); in experiment [15] it was 1.02 fold enrichment (6-mer frequency, TF over GST control).

Source of the values: paper PMC7862700, “An all-to-all approach to the identification of sequence-specific readers for epigenetic DNA modifications on cytosine”.
